HT1080-NT tox = qHTS for induction of synthetic lethality in tumor cells producing 2HG: qHTS for the HT-1080-NT fibrosarcoma cell line; Potency, µM (doses to about 46.1 µM), actives largely listed as cytotoxic; 360,000 compounds, 1.6% hits; HT-1080-NT fibrosarcoma viability, CellTiter-Glo ATP luminescence, 48 h; AID 686970, 2013;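 also: NT is the 2HG producing partner of a matched IDH1 knockdown line; nearly all actives have a fitted effect of over 55% in size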
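750 cells/well, RPMI + 5% FBS; 2 h settle, compound pin-transfer, 48 h at 37 degrees C. CellTiter-Glo 10 min RT, luminescence. Normalized to DMSO and media-only wells.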
HT1080 IDH1KD tx = qHTS for induction of synthetic lethality in tumor cells producing 2HG: qHTS for the HT-1080-IDH1KD cell line. HT-1080 IDH1 knockdown viability, ATP luminescence, 48 h. Potency, µM (titrated, usually from 46.1 µM), most hits filed as cytotoxic. 360,000 compounds, 2% hits. AID 686971, 2013
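After a 2 h attachment period, IDH1KD HT-1080 cells took pin-transferred compound for 48 h at 37 °C; ATP-based luminescence after 10 min room-temperature reagent incubation reported viability.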
IL1B secr inh = qHTS for Inhibitors of Inflammasome Signaling: IL-1-beta AlphaLISA Primary Screen; THP-1 LPS/ATP IL-1B secretion, AlphaLISA, 16 h; stronger effect = lower value; activity change, % at 57.5 µM; 360,000 compounds, 4.7% hits; AID 743279, 2014; in the data active = activity change below about -50%; inconclusive = mostly about -30% to -49%
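Secreted IL-1B measured by AlphaLISA bead assay after 16 h compound exposure of THP-1 cells; compounds (final up to 57.5 uM) added 1 h before LPS (250 ng/mL) and ATP (1.25 mM) stimulation; lower signal means less secretion.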
TDP1 cell CPT = qHTS for Inhibitors of human tyrosyl-DNA phosphodiesterase 1 (TDP1): qHTS in cells in presence of CPT. chicken DT40 Tdp1-/-;hTDP1 cells + 20 nM CPT, ATP luminescence, 48 h. Potency, µM (top dose mostly 46.2 µM), usual class: inhibitors. 420,000 compounds, 12% hits. AID 686979, 2013; also: nearly all actives have a fitted effect of over 55% in size
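Chicken DT40 Tdp1-/- cells complemented with human TDP1, 400 cells/well, exposed to compounds plus 20 nM camptothecin for at least 48 h at 37 C; viability read as ATP content by CellTiter-Glo luminescence.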
12-LOX inh = Primary qHTS assay for inhibitors of human arachidonate 12S-lipoxygenase (ALOX12): Round 2 | 580,000 compounds, 1.1% hits | purified 12hLO, xylenol orange hydroperoxide absorbance | Potency, µM (highest dose often 108 µM), actives largely listed as inhibitors | Polyunsaturated fatty acid lipoxygenase ALOX12 (Homo sapiens), P18054 | AID 1671190, 2021
Target sequence (P18054 whole entry, looked up): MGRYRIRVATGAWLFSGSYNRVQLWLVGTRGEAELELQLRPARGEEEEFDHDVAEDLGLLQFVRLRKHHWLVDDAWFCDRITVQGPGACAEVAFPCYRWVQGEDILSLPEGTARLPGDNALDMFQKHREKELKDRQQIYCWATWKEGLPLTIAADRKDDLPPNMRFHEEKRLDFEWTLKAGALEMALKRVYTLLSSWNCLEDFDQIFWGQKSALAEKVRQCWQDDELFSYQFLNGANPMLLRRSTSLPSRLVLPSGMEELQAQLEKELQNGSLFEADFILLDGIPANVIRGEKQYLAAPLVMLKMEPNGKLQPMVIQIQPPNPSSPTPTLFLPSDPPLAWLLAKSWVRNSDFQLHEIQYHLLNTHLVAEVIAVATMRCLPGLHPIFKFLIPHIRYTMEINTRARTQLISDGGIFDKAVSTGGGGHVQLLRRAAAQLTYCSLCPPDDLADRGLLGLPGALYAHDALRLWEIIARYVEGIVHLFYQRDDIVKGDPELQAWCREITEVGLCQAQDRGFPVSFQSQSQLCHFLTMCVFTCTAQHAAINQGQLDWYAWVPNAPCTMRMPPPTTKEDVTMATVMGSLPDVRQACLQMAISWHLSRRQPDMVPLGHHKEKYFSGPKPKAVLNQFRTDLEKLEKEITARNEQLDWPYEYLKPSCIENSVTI
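Purified human 12hLO (150 nM final) in 25 mM Hepes, 0.01% Triton X-100, pH 7.0 was preincubated 15 min at room temperature with compound. Then 40 uM arachidonic acid was added, 30 min. Hydroperoxide was read by Fe-XO absorbance ratio 573/405 nm.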
TDP1 cell noCPT = qHTS for Inhibitors of human tyrosyl-DNA phosphodiesterase 1 (TDP1): qHTS in cells in absence of CPT | 420,000 compounds, 15% hits | DT40 Tdp1-/- hTDP1 cells, no CPT, ATP luminescence, 48 h | Potency, µM (doses to about 46.2 µM), most hits filed as inhibitors | AID 686978, 2013; also: nearly all actives have a fitted effect of over 55% in size
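Growth kinetics read by CellTiter-Glo luminescence after ≥48 hr at 37 °C. Cells: DT40 Tdp1-/- stably carrying human TDP1, 400 per well, compound exposure in the absence of CPT (DMSO vehicle).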
Hits are given with their value; – = inactive; ? = inconclusive; · = no result given; ! = not active in a repeat. Shown is part of a subset that was picked to be rich in hits. Unless noted, calls follow the shape of the dose curve; as a rule, active = well fitted curve in the direction sought with a large enough effect; inconclusive = small, poorly fitted or top-dose-only effect, or another doubt; inactive = no such curve, though single readings can be large; an effect the other way counts as inactive or inconclusive.

SMILES | HT1080-NT tox | HT1080 IDH1KD tx | IL1B secr inh | TDP1 cell CPT | 12-LOX inh | TDP1 cell noCPT
Cc1ccc(/C=C/c2onc(C)c2S(=O)(=O)N2CCC(C(=O)Nc3ccc(OC(F)(F)F)cc3)CC2)cc1 | · | · | · | 11.6µM | – | 13µM
O=C(O)CC(CNS(=O)(=O)c1ccc(I)cc1)c1ccccc1 (stereo unspecified) | · | · | · | · | – | ·
CC(C)C(=O)Nc1ccc(F)c(F)c1F | · | · | · | · | – | ·
CCc1nn(CCCC(=O)NC2CCCCC2C)c(=O)c2cc3occc3n12 (stereo unspecified) | – | – | – | ? | – | 26µM
Cc1ccccc1N1C(N)=NC(N)=NC1(C)C | – | – | – | – | – | ?
O=c1cc(-c2ccccc2)n(S(=O)(=O)c2ccc3ccccc3c2)o1 | – | – | – | – | ? | –
COc1ccc(-n2cc(-c3ccccc3)c3c(NC4CCCC4)ncnc32)cc1 | · | · | · | 23µM | – | 18µM
Cc1cc(C)c2oc(C(=O)Nc3ccc(S(=O)(=O)Nc4onc(C)c4C)cc3)cc(=O)c2c1 | · | · | · | · | – | ·
CC1(C)N=C(N)N=C(N)N1c1cccc(C#N)c1 | ? | 0.23µM | – | ? | – | 1µM
O=C1C=CC(O)C2(CO)OC12 (stereo unspecified) | ? | ? | -90 | 16µM | – | 5.8µM
CC(C)C(=O)Nc1ccccc1C(C)C | · | · | · | · | – | ·
CCc1ccc(CN(C)C(=O)c2cc(COc3cc(C)c(Cl)c(C)c3)on2)nc1 | ? | ? | – | 16µM | – | ?
COc1ccc(C(=O)NCCn2cc(SCC(=O)Nc3ccc4c(c3)OCCO4)c3ccccc32)cc1OC | · | · | · | 14.6µM | – | 20.6µM
O=C(NC(=S)Nc1ccc(N2CCOCC2)cc1)c1ccc2c(c1)OCCO2 | – | – | – | ? | ? | 23µM
Cc1occc1-c1nnc(SCC(=O)c2ccc(F)cc2)n1Cc1ccco1 | – | – | – | ? | – | ?
O=C(Nc1cccc(S(=O)(=O)N2CCCCCC2)c1)c1cccc2cccnc12 | · | · | · | · | – | ·
COc1ccc(NC2CCCN(C(=O)CCc3scnc3C)C2)cc1 (stereo unspecified) | – | – | – | – | – | –
O=C(NNC(=O)C1CCCc2ccccc21)c1ccccc1Br (stereo unspecified) | · | · | · | · | – | ·
CSc1nnc(-c2cccc(NC(=O)c3ccccc3)c2)n1C | – | – | – | – | – | –
CC1CCc2cc(F)ccc2N1C(=O)CCC(=O)O (stereo unspecified) | – | – | – | – | – | –
O=C(O)c1cccc(Cn2c(Cl)c(/C=N/NC(=O)c3cccc(O)c3)sc2=O)c1 | – | – | – | – | – | –
O=C(O)CSCc1cnn(-c2ccccc2)c1-n1cccc1 | – | – | – | – | ? | –
COc1ccc(NC(=O)c2cc(CN3C(=O)c4ccccc4C3=O)ccc2OC)cn1 | ? | 21µM | – | ? | – | ?
Cc1cc(OCc2cc(C(=O)NCCN3CCCCC3CO)no2)cc(C)c1Cl (stereo unspecified) | ? | ? | -62 | ? | – | ?
Cc1noc(-c2cn(C3CCN(C(=O)c4ccc(F)cc4)CC3)nn2)n1 | · | · | · | · | – | ·
SMILES | HT1080-NT tox | HT1080 IDH1KD tx | IL1B secr inh | TDP1 cell CPT | 12-LOX inh | TDP1 cell noCPT
CN(C)c1ccc(/C=N/NC(=O)c2cc(-c3ccc4c(c3)OCO4)n[nH]2)cc1 | 5.8µM | ? | – | 18µM | – | 21µM
COc1ccc(C(=O)c2sc(Nc3ccccc3OC)nc2N)cc1 | · | · | · | · | – | ·
Cc1ccc(NC(=O)c2ncn(CC(=O)NCc3ccc4[nH]ccc4c3)n2)cc1C | – | – | – | ? | ? | –
CC(OC(=O)c1c2c(nc3ccccc13)/C(=C\c1ccc3c(c1)OCO3)CCC2)C(=O)Nc1ccc(S(N)(=O)=O)cc1 (stereo unspecified) | – | ? | ? | ? | · | 18.4µM
CCOc1ccc(S(=O)(=O)N(CC(=O)Nc2cccnc2)c2ccccc2)cc1 | · | · | · | ? | – | 16µM
O=C(CSCc1cnn(-c2ccccc2)c1-n1cccc1)NCc1ccccc1F | · | · | · | ? | – | ?
C=CC[C@]12C=C(OC)C(=O)C(OC)=C1O[C@@H](c1ccc3c(c1)OCO3)[C@H]2C | – | – | – | – | – | –
CCC1CCCCN1c1nc(-c2ccncc2)nc2ccccc12 (stereo unspecified) | 18µM | ? | – | 29µM | – | ?
CC(CN1CCOCC1)NS(=O)(=O)c1cc(F)cc(F)c1 (stereo unspecified) | · | · | · | · | – | ·
COCc1nnc(NC(=O)CCc2ccc(-c3ccc(C)cc3)o2)s1 | · | · | · | · | – | ·
O=C(Cc1c[nH]c2ccccc12)NC(c1ccccc1)c1ccccc1 | · | · | · | · | – | ·
O=C1CCCc2[nH]cc(-c3ccccc3)c21 | · | · | · | · | – | ·
N/C(Cn1cncn1)=N\NC(=O)c1ccc(Cl)cc1Cl | – | – | – | – | – | –
O=C(Nc1cccc(C(F)(F)F)c1)c1ccc(F)c(S(=O)(=O)N2CCc3ccccc3C2)c1 | · | · | · | 15µM | – | 13µM
CC(=O)c1cccc(NC(=O)c2cc3nc(-c4ccc(Br)cc4)cc(C(F)(F)F)n3n2)c1 | · | · | · | 6.5µM | – | 6.5µM
CCCCc1c(-c2ccccc2OC)ncn1Cc1ccc([N+](=O)[O-])cc1 | · | · | · | · | – | ·
O=C(Nc1ccc(NC(=O)c2cccc([N+](=O)[O-])c2)cc1)c1cccc([N+](=O)[O-])c1 | – | – | – | – | – | –
C/C(=N\NC(=S)NCc1ccccc1)c1ccccc1F | – | – | – | – | 35µM | ?
C/C(=N\Nc1nc(C(C)(C)C)cs1)c1ccc(O)cc1 | – | – | – | – | – | 18.4µM
CCCCCN1CSC(=S)N(Cc2ccccc2)C1 | – | – | -95.3 | 4.61µM | ? | 3.66µM
C=CCNC(=O)CCC1NC(=O)N(CCc2c[nH]c3ccc(F)cc23)C1=O (stereo unspecified) | · | · | · | · | – | ·
COc1ccc(NC(=S)Nc2cc(C)[nH]n2)cc1Cl | – | – | ? | ? | ? | 18.4µM
CC(C#N)(NC(=O)CSc1nnc(-c2cccs2)n1C1CC1)C1CC1 (stereo unspecified) | · | · | · | · | – | ·

Source: PubChem
